From the supplement of paper PMC8728848
This excerpt belongs to a sample that is enriched for the strongest signals.

Experiments:
Assay in all cases: glycan array binding signal (z-score within array); higher = stronger binding
Conditions in all cases: glycan notation: IUPAC condensed, linker removed
[1] = biological target: Fuc(a1-2)Gal(b1-4)GlcNAc(b1-2)Man
Procedure, shortened: (§1)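 From the Consortium for Functional Glycomics database, 3228 arrays were curated, keeping only those whose protein sequence was available. Binding is given as a within-array Z-score averaged across arrays sharing a protein sequence and across linkers. Negative Z-scores can be read as non-binding.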

[2] = biological target: Fuc(a1-2)[Gal(a1-3)]Gal(b1-3)GalNAc(b1-3)Gal(a1-4)Gal(b1-4)Glc
Procedure, shortened: as §1

[3] = biological target: Fuc(a1-2)[GalNAc(a1-3)]Gal(b1-4)GlcNAc(b1-2)Man(a1-3)[Fuc(a1-2)[GalNAc(a1-3)]Gal(b1-4)GlcNAc(b1-2)Man(a1-6)]Man(b1-4)GlcNAc(b1-4)[Fuc(a1-6)]GlcNAc
Procedure, shortened: as §1

[4] = biological target: Fuc(a1-3)[Gal3S(b1-4)]Glc
Procedure, shortened: as §1

[5] = biological target: Fuc(a1-3)[GalNAc(b1-4)]GlcNAc6S
Procedure, shortened: as §1

Fuc(b1-3)GlcNAc = biological target: Fuc(b1-3)GlcNAc
Procedure, shortened: as §1

[6] = biological target: Gal(a1-3)Gal(b1-4)GlcNAc(b1-2)Man(a1-3)[Gal(a1-3)Gal(b1-4)GlcNAc(b1-2)Man(a1-6)]Man(b1-4)GlcNAc(b1-4)GlcNAc
Procedure, shortened: as §1

[7] = biological target: Gal(a1-3)Gal(b1-4)[Fuc(a1-3)]GlcNAc(b1-2)Man(a1-3)[Gal(a1-3)Gal(b1-4)[Fuc(a1-3)]GlcNAc(b1-2)Man(a1-6)]Man(b1-4)GlcNAc(b1-4)GlcNAc
Procedure, shortened: as §1

[8] = biological target: Gal(a1-4)Gal(b1-3)GlcNAc(b1-2)Man(a1-3)[Gal(a1-4)Gal(b1-3)GlcNAc(b1-2)Man(a1-6)]Man(b1-4)GlcNAc(b1-4)GlcNAc
Procedure, shortened: as §1

[9] = biological target: Gal(a1-4)Gal(b1-4)GlcNAc(b1-2)Man(a1-3)[Gal(a1-4)Gal(b1-4)GlcNAc(b1-2)Man(a1-6)]Man(b1-4)GlcNAc(b1-4)GlcNAc
Procedure, shortened: as §1

Gal(b1-3)GalNAc = biological target: Gal(b1-3)GalNAc
Procedure, shortened: as §1

[10] = biological target: Gal(b1-3)GalNAc(b1-4)Gal(b1-4)Glc
Procedure, shortened: as §1

[11] = biological target: Gal(b1-3)GlcNAc(a1-3)Gal(b1-4)GlcNAc
Procedure, shortened: as §1

Gal(b1-3)GlcNAc(b1-2)Man = biological target: Gal(b1-3)GlcNAc(b1-2)Man
Procedure, shortened: as §1

[12] = biological target: Gal(b1-3)GlcNAc(b1-2)Man(a1-3)[Gal(b1-3)GlcNAc(b1-2)Man(a1-6)]Man(b1-4)GlcNAc(b1-4)GlcNAc
Procedure, shortened: as §1

[13] = biological target: Gal(b1-3)GlcNAc(b1-3)Gal(b1-3)GlcNAc
Procedure, shortened: as §1

[14] = biological target: Gal(b1-4)GalNAc(a1-3)[Fuc(a1-2)]Gal(b1-4)GlcNAc
Procedure, shortened: as §1

[15] = biological target: Gal(b1-4)GlcNAc(b1-2)Man(a1-3)[Gal(b1-4)GlcNAc(b1-2)Man(a1-6)]Man(b1-4)GlcNAc(b1-4)GlcNAc
Procedure, shortened: as §1

[16] = biological target: Gal(b1-4)GlcNAc(b1-2)Man(a1-3)[GlcNAc(b1-2)Man(a1-6)]Man(b1-4)GlcNAc(b1-4)GlcNAc
Procedure, shortened: as §1

[17] = biological target: Gal(b1-4)GlcNAc(b1-2)Man(a1-3)[Man(a1-6)]Man(b1-4)GlcNAc(b1-4)GlcNAc
Procedure, shortened: as §1

[18] = biological target: Gal(b1-4)GlcNAc(b1-2)Man(a1-6)[GlcNAc(b1-2)Man(a1-3)]Man(b1-4)GlcNAc(b1-4)GlcNAc
Procedure, shortened: as §1

[19] = biological target: Gal(b1-4)GlcNAc(b1-3)Gal(b1-4)GlcNAc(b1-2)[Gal(b1-4)GlcNAc(b1-3)Gal(b1-4)GlcNAc(b1-6)]Man(a1-6)[Gal(b1-4)GlcNAc(b1-3)Gal(b1-4)GlcNAc(b1-2)Man(a1-3)]Man(b1-4)GlcNAc(b1-4)[Fuc(a1-6)]GlcNAc
Procedure, shortened: as §1

[20] = biological target: Gal(b1-4)GlcNAc(b1-3)Gal(b1-4)GlcNAc(b1-3)[Gal(b1-4)GlcNAc(b1-3)Gal(b1-4)GlcNAc(b1-6)]GalNAc
Procedure, shortened: as §1

Gal4S(b1-4)GlcNAc = biological target: Gal4S(b1-4)GlcNAc
Procedure, shortened: as §1

Gal6S(b1-4)Glc6S = biological target: Gal6S(b1-4)Glc6S
Procedure, shortened: as §1

GalNAc(a1-3)Gal = biological target: GalNAc(a1-3)Gal
Procedure, shortened: as §1

[21] = biological target: GalNAc(a1-3)GalNAc(b1-3)Gal(a1-4)Gal(b1-4)Glc
Procedure, shortened: as §1

[22] = biological target: GalNAc(b1-4)GlcNAc(b1-2)Man(a1-3)[GalNAc(b1-4)GlcNAc(b1-2)Man(a1-6)]Man(b1-4)GlcNAc(b1-4)GlcNAc
Procedure, shortened: as §1

GalNAc3S(b1-4)GlcNAc = biological target: GalNAc3S(b1-4)GlcNAc
Procedure, shortened: as §1

GalNAc6S(b1-4)GlcNAc = biological target: GalNAc6S(b1-4)GlcNAc
Procedure, shortened: as §1

B1: GNL (Galanthus nivalis) (protein)
chain: MGHHHHHHHHYGTLENGHWLMVGMSIFSKDRTVELRMQDDGKLAIYYNDHCAWQSTAQQVNNAKGAVMQGDGNFCIYDKNGKATWHTNTAAPSGDSHTFVSVQDDGNLVLYKNNGATPIWSSKSNK
[1]
  glycan array binding signal (z-score): -0.231
[2]
  glycan array binding signal (z-score): -0.172
[3]
  glycan array binding signal (z-score): -0.207
[4]
  glycan array binding signal (z-score): -0.237
[5]
  glycan array binding signal (z-score): -0.181
Fuc(b1-3)GlcNAc
  glycan array binding signal (z-score): -0.156
[6]
  glycan array binding signal (z-score): 3.44
[7]
  glycan array binding signal (z-score): -0.054
[8]
  glycan array binding signal (z-score): 4.92
[9]
  glycan array binding signal (z-score): 5.71
Gal(b1-3)GalNAc
  glycan array binding signal (z-score): -0.233
[10]
  glycan array binding signal (z-score): -0.061
[11]
  glycan array binding signal (z-score): -0.174
Gal(b1-3)GlcNAc(b1-2)Man
  glycan array binding signal (z-score): -0.16
[12]
  glycan array binding signal (z-score): 4.54
[13]
  glycan array binding signal (z-score): -0.228
[14]
  glycan array binding signal (z-score): -0.257
[15]
  glycan array binding signal (z-score): 4.76
[16]
  glycan array binding signal (z-score): 3.92
[17]
  glycan array binding signal (z-score): 10.9
[18]
  glycan array binding signal (z-score): 7.59
[19]
  glycan array binding signal (z-score): -0.241
[20]
  glycan array binding signal (z-score): -0.222
Gal4S(b1-4)GlcNAc
  glycan array binding signal (z-score): -0.212
Gal6S(b1-4)Glc6S
  glycan array binding signal (z-score): -0.207
GalNAc(a1-3)Gal
  glycan array binding signal (z-score): -0.25
[21]
  glycan array binding signal (z-score): -0.305
[22]
  glycan array binding signal (z-score): -0.248
GalNAc3S(b1-4)GlcNAc
  glycan array binding signal (z-score): -0.219
GalNAc6S(b1-4)GlcNAc
  glycan array binding signal (z-score): -0.21
